Assay [1] can be described thus: qHTS assay to test for compound auto fluorescence at 535 nm (green) in HEK293 cells (AID 720680). Background: qHTS replaces the single test concentration by a dilution series.
The nature of assay [2]: qHTS assay to test for compound auto fluorescence at 460 nm (blue) in HEK293 cell free culture (AID 720681). The procedure, abridged:
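Blue fluorescence (Ex 405/Em 460 nm, triamterene-equivalent) was read immediately after pin transfer of compound or DMSO into medium (DMEM, 10% FBS) without cells.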

Assay [3] is described as follows: qHTS assay to test for compound auto fluorescence at 535 nm (green) in HEK293 cell free culture (AID 720682). The procedure, abridged: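 No cells present: wells hold DMEM supplemented with 10% FBS, into which compound or vehicle is pinned. Green emission is then recorded (485 nm excitation, 535 nm emission) and scaled to fluorescein.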
Assay [4] can be described thus: qHTS assay to test for compound auto fluorescence at 590 nm (red) in HEK293 cell free culture (AID 720683). In outline: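 Red-channel autofluorescence of compounds in culture medium (DMEM, 10% FBS), no cells, measured at 540/590 nm. Rose Bengal sodium is the reference fluorophore for equivalence.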
A short description of assay [5]: qHTS assay to test for compound auto fluorescence at 590 nm (red) in HepG2 cell free culture (AID 720684). The procedure, abridged: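 No cells present: MEM + 10% FBS only. Compound pinned in, red label read (540/590 nm). Activity = fluorescence equivalent to Rose Bengal sodium.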
A short description of assay [6]: qHTS assay to test for compound auto fluorescence at 460 nm (blue) in HepG2 cell free culture (AID 720685). In outline: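 Cell-free plates of MEM plus 10% FBS received 23 nL compound or DMSO vehicle; blue-channel (405/460 nm) intensity scored against triamterene as reference fluorophore.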
A short description of assay [7]: qHTS assay to test for compound auto fluorescence at 460 nm (blue) in HepG2 cells (AID 720687). In outline: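 Blue-channel autofluorescence (Ex/Em 405/460 nm, triamterene-equivalent) was measured after 1 hr compound exposure at 37 C, 5% CO2. Cells were HepG2, plated overnight at 37 C in MEM plus 10% FBS.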
The target in assay [8] is Glucocorticoid receptor (Homo sapiens) (UniProt P04150). Put plainly: qHTS assay to identify small molecule agonists of the glucocorticoid receptor (GR) signaling pathway (AID 720691; active = well fitted activation curve with a large enough effect in the signal ratio in the repeat runs, not every such curve was filed as active; the % refers to the signal ratio). The procedure, abridged:
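Agonist-mode qHTS in HeLa cells stably expressing a glucocorticoid-response-element beta-lactamase reporter. Fluorescence intensity read with FRET substrate (2 h, room temperature) after 18 h compound treatment at 37 C.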

The target is the same in assay [9]. Put plainly: qHTS assay to identify small molecule antagonists of the glucocorticoid receptor (GR) signaling pathway (AID 720692; active = well fitted inhibition curve with a large enough effect in the signal ratio in the repeat runs, not every such curve was filed as active; the % refers to the signal ratio). The procedure, abridged: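 Inhibition of dexamethasone-driven (5 nM final) beta-lactamase expression was measured in GRE-reporter HeLa cells over 18 h at 37C. Fluorescence was read after 2 h with the B/G FRET substrate at room temperature.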

Assay [10] is described as follows: qHTS assay to identify small molecule antagonists of the glucocorticoid receptor (GR) signaling pathway - cell viability counter screen (AID 720693). Also: nearly all actives have a fitted effect of over 55% in size.
A short description of assay [11]: qHTS assay for identifying genotoxic compounds that show differential cytotoxicity against isogenic chicken DT40 cell lines with known DNA damage response pathways - wild type cell line (AID 743012). Also: nearly all actives have a fitted effect of over 60% in size. In outline:
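Viability by ATP luminescence (CellTiter-Glo, 30 min RT) after 40 h compound treatment at 37 C/5% CO2, using 300 parental DNA repair-proficient DT40 cells per well.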

A short description of assay [12]: qHTS assay for identifying genotoxic compounds that show differential cytotoxicity against isogenic chicken DT40 cell lines with known DNA damage response pathways - Rev3 mutant cell line (AID 743014). Also: nearly all actives have a fitted effect of over 55% in size. Also: potency is read from the fitted curve at half-maximal effect.
The nature of assay [13]: qHTS assay for identifying genotoxic compounds that show differential cytotoxicity against isogenic chicken DT40 cell lines with known DNA damage response pathways - Rad54/Ku70 mutant cell line (AID 743015). Also: nearly all actives have a fitted effect of over 60% in size. Also: potency is read from the fitted curve at half-maximal effect.
A short description of assay [14]: qHTS assay to identify small molecule antagonists of the androgen receptor (AR) signaling pathway - cell viability counter screen (AID 743033; also: nearly all actives have a fitted effect of over 45% in size).
Assay [15] can be described thus: qHTS assay to identify small molecule antagonists of the androgen receptor (AR) signaling pathway using the MDA cell line - cell viability counter screen (AID 743041; also: nearly all actives have a fitted effect of over 45% in size). In outline:
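Using the breast carcinoma line MDA-kb2 AR-luc, test chemicals were co-incubated with R1881 for 16 h; CellTiter-Fluor reagent, added at 15.5 h, provided a fluorescence measure of live cells.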

A short description of assay [16]: qHTS assay to identify small molecule antagonists of the thyroid receptor (TR) signaling pathway - cell viability counter screen (AID 743064). Also: nearly all actives have a fitted effect of over 50% in size. The procedure, abridged: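 Rat GH3 pituitary tumor cells stably expressing two TR response elements driving luciferase were plated, rested 4 h, then dosed with library compounds and T3 (1 nM final). After 23.5 h at 37 °C, CellTiter-Fluor was added for 30 min and fluorescence recorded.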

Results filed as inconclusive are left out. A structure can be active in one record and inactive in another. Active and inactive are the calls of the source. Unless noted, calls follow the shape of the dose curve; as a rule, active = well fitted curve in the direction sought with a large enough effect in the repeat runs; inconclusive = weak or mixed curves; inactive = no such curve, though single readings can be large; an effect the other way counts as inactive or inconclusive.

Glucocorticoid receptor (Homo sapiens), sequence (P04150 whole entry, looked up): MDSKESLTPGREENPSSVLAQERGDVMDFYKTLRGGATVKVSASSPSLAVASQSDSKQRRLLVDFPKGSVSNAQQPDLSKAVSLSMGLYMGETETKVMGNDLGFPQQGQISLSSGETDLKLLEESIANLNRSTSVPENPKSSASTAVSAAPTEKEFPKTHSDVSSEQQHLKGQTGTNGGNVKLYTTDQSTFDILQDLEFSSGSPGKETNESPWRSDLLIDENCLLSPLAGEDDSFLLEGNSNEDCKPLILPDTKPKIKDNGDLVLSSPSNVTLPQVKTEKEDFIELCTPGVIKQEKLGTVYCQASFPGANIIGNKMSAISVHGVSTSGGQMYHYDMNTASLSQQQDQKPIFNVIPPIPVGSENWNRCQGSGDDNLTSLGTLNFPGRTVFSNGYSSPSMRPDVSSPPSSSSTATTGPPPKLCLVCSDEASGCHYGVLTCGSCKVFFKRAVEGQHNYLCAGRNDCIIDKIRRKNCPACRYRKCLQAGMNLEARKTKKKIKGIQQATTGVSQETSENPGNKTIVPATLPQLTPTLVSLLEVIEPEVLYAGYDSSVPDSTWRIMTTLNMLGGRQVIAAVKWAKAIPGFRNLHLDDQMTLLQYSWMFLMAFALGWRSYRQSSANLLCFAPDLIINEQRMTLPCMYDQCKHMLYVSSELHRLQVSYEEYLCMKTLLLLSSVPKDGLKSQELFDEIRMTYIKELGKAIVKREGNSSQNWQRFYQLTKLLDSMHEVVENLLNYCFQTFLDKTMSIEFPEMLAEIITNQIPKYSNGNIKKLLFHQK

Turning to `CC(=O)Nc1nnc(S(N)(=O)=O)s1`, the result in assay [1], in [2], in assay [3], in assay [4], in [5] and in assay [6] was inactive. In addition, the result in [7], in assay [9] and in assay [14] was inactive. The Potency entry in [8], in assay [10], in assay [11], in assay [12], in assay [13] and in assay [15] was “inactive” each time. The Potency entry in assay [16] was “inactive”.
With `CC1(C)[C@@H]2CC[C@@]1(C)C(=O)C2`, the compound was called inactive in assay [1], in assay [2], in [3], in assay [4], in assay [5] and in [6]. In addition, the compound was classed as inactive in [7], in assay [9] and in assay [14]. In addition, the Potency entry in assay [8], in assay [10], in assay [11], in [15] and in assay [16] was “inactive” in each case. The Potency in assay [12] is 4.73 µM (active) and inactive; in [13] it was 2.98 µM (active) and inactive.
On to `O=C(C1CCCCC1)N1CC(=O)N2CCc3ccccc3C2C1` (stereo not given), for which the compound was classed as inactive in assay [1], in assay [2], in assay [3], in assay [4], in assay [5] and in assay [6]. Moreover, the call in assay [7], in [9] and in assay [14] was inactive. Also, the Potency result in [8], in [10], in assay [11], in assay [12], in assay [13] and in assay [15] was “inactive” throughout. Also, the Potency entry in assay [16] was “inactive”.
For `Nc1ccc(S(=O)(=O)c2ccc(N)cc2)cc1`, the outcome in [1], in [2], in assay [3], in [4], in assay [5] and in assay [6] was inactive. Further, the result in [7] and in assay [14] was inactive. In addition, the Potency result in [10], in assay [11], in [12], in [13] and in [15] was “inactive” throughout.
Turning to `CCCCC1C(=O)N(c2ccccc2)N(c2ccccc2)C1=O`, the result in [1], in assay [2], in assay [3], in assay [4], in [5] and in assay [6] was inactive. The result in [7], in assay [9] and in assay [14] was inactive. The Potency result in assay [8], in assay [10], in assay [11], in [12], in assay [13] and in [15] was “inactive” each time. Further, the Potency entry in assay [16] was “inactive”.
For `CC(O)CN(CCN(CC(C)O)CC(C)O)CC(C)O` (stereo not given), the outcome in assay [1], in [2], in [3], in assay [4], in assay [5] and in assay [6] was inactive. Moreover, the outcome in assay [7], in assay [9] and in [14] was inactive. For the same compound, the Potency entry in assay [8], in assay [10], in [11], in assay [12], in [13] and in assay [15] was “inactive” each time. Besides, in assay [16], the Potency result was “inactive”.
Take `NC(N)=NC(=O)c1nc(Cl)c(N)nc1N`: the outcome in assay [1], in [2], in [3], in [4], in assay [5] and in assay [6] was inactive. Also, the outcome in assay [7], in [9] and in assay [14] was inactive. The Potency entry in assay [8], in [10], in [11], in assay [12], in assay [13] and in assay [15] was “inactive” each time. Further, the Potency entry in [16] was “inactive”.
On to `Nc1ccc(O)c(C(=O)O)c1`, for which the compound was called inactive in assay [1], in assay [2], in assay [3], in assay [4], in [5] and in assay [6]. The call in assay [7], in assay [9] and in assay [14] was inactive. In addition, the Potency result in assay [8], in [10], in assay [11], in [12], in [13] and in assay [15] was “inactive” in each case. Further, the Potency entry in [16] is “inactive”.

The values above are taken from PubChem BioAssay (Tox21).
